# Screening results: PubChem BioAssay, several laboratories
# BaF3 parental: counter-screen for JAK2V617F inhibitors: parental Ba/F3 viability inhibitors | CellTiter-Glo ATP luminescence | inhibition, % at 5.6 µM | 220,000 tested, 1.1% active | AID 1486;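 active = inhibition above a per-campaign cutoff, the mean inhibition of all tested compounds plus 3 SD, cut at about 27% in these data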;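 note: 0% = DMSO wells and 100% = JAK Inhibitor I control wells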
# Ba/F3 V617F tox: reduce viability of Ba/F3 cells dependent on JAK2V617F; inhibition, % at 5.6 µM; 220,000 tested, 1.1% active; Ba/F3 EpoR-JAK2V617F viability, ATP luminescence;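 active = inhibition above the campaign mean plus 3 SD over all tested compounds, cut at about 24% in these data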;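 note: cytokine-independent growth of Ba/F3 cells driven by EpoR plus mutant JAK2; 0% = DMSO-treated cells and 100% = JAK inhibitor I control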
# KLF5 inhibitor: kruppel-like factor 5 inhibition; 290,000 tested, 0.23% active; AID 1700; DLD-1 KLF5 promoter-luciferase reporter, luminescence; inhibition, % at 5 µM;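 active = inhibition above a per-plate limit of that plate's mean compound inhibition plus 3 SD, cut at about 60% in these data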;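 note: 0% = DMSO wells and 100% = LY294002 at 200 µM; higher means less KLF5 promoter-driven luciferase light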
# IEC-6 cytotox: kills IEC-6 intestinal cells in KLF5 counter-screen; inhibition, % at 5 µM; IEC-6 cytotoxicity, luminescence viability; AID 1825; 290,000 tested, 0.78% active;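 note: 0% = plate median of test compound wells and 100% = cytotoxic reference compound wells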
# APP transl inh: APP translation inhibition. SH-SY5Y APP 5'UTR-luciferase reporter, luminescence. inhibition, % at 2 µM. 190,000 tested, 0.82% active. AID 1285;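 active = inhibition above a set limit, derived from the sample mean plus 3 SD, cut at about 45% in these data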
# IEC-6 tox confirm: IEC-6 cytotoxicity, confirmation assay; shares compounds with IEC-6 cytotox; IEC-6 rat intestinal epithelial viability, luminescence; inhibition, % at 5 µM; 1,900 tested, 63% active; AID 1907;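 note: 0% = vehicle and 100% = reference cytotoxic drug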
# * marks the source's active call; other numbers are inactive results; · = no result shown. Compounds with a hit are over-represented: about 1.9% of the library has one in this group of screens. Cut-off read from the data, not from the text of the source, unless noted: active = inhibition above about 22%; inactive = the rest.
SMILES,BaF3 parental,Ba/F3 V617F tox,KLF5 inhibitor,IEC-6 cytotox,APP transl inh,IEC-6 tox confirm
Cc1nc2cc(-c3ccc(Br)cc3)[nH]n2c(=O)c1Cl,·,·,-75,30*,·,13
CCOc1ccc(N2CC(C(=O)NCCc3ccc(S(N)(=O)=O)cc3)CC2=O)cc1 (stereo unspecified),·,·,-11,4,·,·
C/C(=N\NC(=O)c1ccc(Cl)cc1)c1ccccn1,·,·,33,23*,·,99*
COCCNC(=O)/C(C#N)=C/c1ccc(C)o1,4,-3,-12,-10,14,·
COc1cccc(N=Nc2ccc3cccnc3c2O)c1,·,·,61,30*,·,56*
C1=Nc2c(Nc3ccccc3)ncnc2Oc2ccccc21,6,-4,-39,53*,-6,33*
CC(=O)c1ccc(Nc2cc(C)nc3c(C)cccc23)cc1,76*,77*,35,81*,87*,60*
Cc1ccc2oc(/N=C(\N)NC(=O)C3CC3)nc2c1,29*,38*,-14,32*,·,31*
COc1cc2c(c(OC)c1OC)-c1ccc(NC(=O)c3ccc(F)cc3)c(=O)cc1[C@@H](NC(C)=O)CC2,·,·,18,26*,·,53*
CC1CC2(C)Oc3ccccc3CC2C(C)C1CNCCCN(C)C (stereo unspecified),104*,102*,4,34*,1,100*
CCO[C@@H]1OC(C(=O)NCc2nc3ccccc3[nH]2)=C[C@H](C2CC2)[C@H]1CCCO,34*,2,38,42*,2,6
O=C(Cc1ccc(F)cc1)Nc1nnc(-c2ccc(F)cc2)o1,·,·,-4,1,·,·
CCOc1cc(CNc2ccc3c(c2)OCCO3)cc(Br)c1OC,73*,72*,50,82*,94*,61*
COc1ccccc1C1CC(=O)Nc2cc3c(cc21)OCCO3 (stereo unspecified),72*,73*,64*,75*,95*,60*
CC(C)c1nnc(NC(=O)c2ccc3c(c2)OCO3)s1,3,2,-143,5,-148,·
Cc1cccc(C)c1NS(=O)(=O)c1ccc(-c2cnc(C3CC3)o2)cc1,·,·,47,94*,·,72*
C=CCn1c(C)cc(C2=NNC(=NC(C)(C)C)SC2)c1C,0,2,-27,1,-128,·
O=[N+]([O-])c1cc(C=Nc2cccc3c(O)cccc23)ccc1Cl,·,·,-13,33*,·,-4
CC(=O)N1CCN(C2c3cccc4cccc(c34)C2NS(=O)(=O)c2ccccc2)CC1 (stereo unspecified),0,2,-24,3,-10,·
CCOC(=O)c1sc(Nc2cccc(C)c2C)nc1C,5,-1,-33,2,1,·
CNc1cc(C)nc(-n2nc(C)cc2C)n1,2,-2,7,-3,27,·
Cc1ccc(NC(=O)CNC(=O)Cn2cnc3sc(C)c(C)c3c2=O)cc1F,·,·,-24,5,·,·
COc1ccc2nc(NC(=O)c3ccccc3C(=O)O)sc2c1,·,·,-19,2,·,·
CCC(CC)C(=O)c1c[nH]c(C(=O)NN)c1,13,4,17,30*,88*,6
O=[N+]([O-])c1ccc(-n2nnnc2-c2ccccc2)c([N+](=O)[O-])c1,30*,69*,-37,32*,-4,5
SMILES,BaF3 parental,Ba/F3 V617F tox,KLF5 inhibitor,IEC-6 cytotox,APP transl inh,IEC-6 tox confirm
C/C(=N\NC(=O)COc1ccccc1-c1ccccc1)c1ccc(O)cc1O,-11,4,50,74*,·,42*
CC(=O)N1c2ccc(S(=O)(=O)NCC3CCC(C(=O)NC4CCCCC4)CC3)cc2CC1C (stereo unspecified),·,·,-33,-7,·,·
COC(=O)c1ccc(CSCc2ccc(C#N)cc2)cc1,·,·,-10,-3,·,·
Clc1cccc(Cl)c1/C=N/Nc1c(Cl)cncc1Cl,61*,79*,9,58*,·,54*
CC(C(=O)OCC(=O)c1cccc([N+](=O)[O-])c1)N1C(=O)C2C3C=CC(C3)C2C1=O (stereo unspecified),·,·,5,-4,·,·
Cc1ccc(NC(=O)Cc2noc3ccccc23)nc1,1,0,-6,23*,-22,5
CCOc1cc(NC(=S)NCCOC)c(OCC)cc1NC(=O)c1ccco1,3,2,0,11,-6,·
O=C(Cc1ccc(-n2cccc2)cc1)NCc1ccccc1Cl,6,-1,-24,29*,5,32*
O=C(Nc1ccccc1Cl)N1CCN(c2ccccn2)CC1,6,2,-33,-6,2,·
O=C(Nc1ccc(Cl)cn1)c1cccc(F)c1,18,18,-56,23*,-54,33*
Cc1cc(NC(=O)COC(=O)c2ccc(S(=O)(=O)N3CCCC3)cc2)no1,5,-1,-18,-1,-8,·
Cc1cc(C)cc(C(=O)N2CC(=O)Nc3ccccc32)c1,82*,78*,48,89*,92*,57*
COc1ccccc1NC(=S)N(Cc1ccco1)Cc1cc2cccc(C)c2[nH]c1=O,7,7,-4,-1,16,·
CC(=O)/C(C#N)=C1\NC(=O)C(Cc2cc(Cl)ccc2Cl)S1 (stereo unspecified),5,-2,24,74*,·,47*
Cc1ccc(N=Nc2c(N)[nH]n3c(=O)cc(C)nc23)cc1,0,-2,-26,22*,2,16
CCc1nnc2c(NCCc3ccccc3)nc3ccccc3n12,·,·,5,12,·,·
O=[N+]([O-])c1ccc(/C=C/c2ccc3ccccc3n2)cc1,9,1,-95,88*,-165,67*
Nc1nc(CCl)nc(Nc2cccc3ccccc23)n1,28*,100*,-5,91*,·,8
COc1cc(C(=O)Nc2ccc(C)cc2)c2ccccc2n1,·,·,62,84*,·,65*
